Shown are actives, neighbours in structure and some others; about 0.77% of the full set was active somewhere.
TbPYK inhibitor: T. brucei pyruvate kinase inhibition; Potency, µM (series often up to 76.8 µM), inactives show at the highest dose activity, negative = inhibition, most hits filed as inhibitors; AID 624173; TbPYK enzyme, Kinase-Glo Plus ATP luminescence, 45 min; Q57TT1; 410,000 tested, 0.12% active; also: % is scaled to controls: 0 for no effect and ±100 for the full control effect; nearly all actives have a fitted effect of over 50% in size
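In this concentration-response screen, enzyme-free wells defined baseline while DMSO plates tracked drift. Each reaction combined TbPYK, substrate, compound and 130 uM ADP for 45 min at room temperature. Kinase-Glo Plus luminescence gave the signal.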
RE007 growth inh: less growth of the S. pombe RE007 Vpr strain | S. pombe RE007 Vpr strain, BacTiter-Glo ATP luminescence, 24 h | Potency, µM (titrated, usually from 92.2 µM), inactives show at the top dose activity change, negative = less growth, actives largely listed as inhibitors | 360,000 tested, 0.21% active | AID 651644; active = well fitted falling curve with a large enough effect; inconclusive = small, poorly fitted or top-dose-only effect; inactive = no such curve, though single readings can be large or run the other way; also: % is scaled to controls: 0 for no effect and ±100 for the full control effect; nearly all actives have a fitted effect of over 50% in size
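Fission yeast RE007 carrying one integrated HIV-1 vpr copy, seeded at OD 0.01 in PMG+AL medium with 23 nL pinned compound. Grown 24 h at 30 degrees; viability read by BacTiter-Glo luminescence after 5 min.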
LmPK inhibitor: blocks Leishmania mexicana pyruvate kinase activity; Potency, µM (series often up to 57.5 µM), for the others: at the highest dose activity change, negative = inhibition, actives largely listed as inhibitors; purified LmPK, Kinase-Glo ATP luminescence, 1 h; 290,000 tested, 0.37% active; also: % is scaled to controls: 0 for no effect and ±100 for the full control effect
Target sequence (Q27686 whole entry, looked up): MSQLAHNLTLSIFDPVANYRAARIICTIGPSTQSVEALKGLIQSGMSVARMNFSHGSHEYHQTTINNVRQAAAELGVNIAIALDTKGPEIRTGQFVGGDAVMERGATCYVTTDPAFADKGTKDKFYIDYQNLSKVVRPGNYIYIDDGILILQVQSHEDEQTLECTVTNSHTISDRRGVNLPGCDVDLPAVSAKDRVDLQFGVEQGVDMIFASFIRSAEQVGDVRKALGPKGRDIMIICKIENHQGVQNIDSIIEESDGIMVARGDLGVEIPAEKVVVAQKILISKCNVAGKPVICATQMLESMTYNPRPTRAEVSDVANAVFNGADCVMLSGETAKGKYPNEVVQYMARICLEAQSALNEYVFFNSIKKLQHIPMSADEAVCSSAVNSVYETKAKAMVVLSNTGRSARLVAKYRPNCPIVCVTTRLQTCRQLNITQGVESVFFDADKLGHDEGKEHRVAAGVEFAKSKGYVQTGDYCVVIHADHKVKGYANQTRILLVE
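0.1 nM LmPK, 0.5 mM PEP, 0.1 mM ADP; 50 mM imidazole pH 7.2, 7 mM MgCl2, 50 mM KCl; 1 h RT. Kinase-Glo luminescence readout, normalized to no-enzyme (full inhibition) and uninhibited wells.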
NS1 function inh: inhibitors of influenza NS1 protein function. Potency, µM (series often up to 46.1 µM), for inactives: at the top dose activity, positive = more growth. 270,000 tested, 0.4% active. AID 2326; calls by dose curve; also: actives are rising curves; nearly all actives have a fitted effect of over 50% in size
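Compounds were scored for reversing the slow growth caused by influenza A NS1 in S. cerevisiae, measured by optical density at 600 nm. Assay medium contained 2% galactose at pH 6.0; NS1-free yeast of the same strain were the positive control.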
Starred values were filed as active, the others as inactive; u = inconclusive; x = no result shown; [ ] = another dose, or the depositor's remark. Unless noted, calls follow the shape of the dose curve; as a rule, active = well fitted curve in the direction sought with a large enough effect; inconclusive = small, poorly fitted or top-dose-only effect, or another doubt; inactive = no such curve, though single readings can be large; an effect the other way counts as inactive or inconclusive. Potency is read from the fitted curve at half-maximal effect.

SMILES	TbPYK inhibitor	RE007 growth inh	LmPK inhibitor	NS1 function inh
Cc1ccc(C(=O)Nc2ccc3c(c2)N(C)C(=O)c2ccccc2S3)cc1F	-4%	x	x	x
CCc1ccn2cc(-c3ccc4c(c3)OCO4)nc2c1	u	u	14µM*	-69%
CCCCOc1ccc(-c2cc(C(=O)NNC(=S)NCC)c3ccccc3n2)cc1	-10%	63µM*	-26%	-7%
CN(C)c1ccc(/C=C/C=C2/SC(=S)N(c3ccccc3)C2=O)cc1	u	-19%	13µM*	x
O=[N+]([O-])c1cccc(-c2nc(-c3ccccn3)no2)c1	-5%	-25%	u	-3%
O/N=C/c1ccccc1OCc1ccccc1Cl	18%	45µM*	1%	-4%
NS(=O)(=O)c1cc2c(cc1C(F)(F)F)N[C@H](Cc1ccccc1)NS2(=O)=O	4%[33.2 µM]	x	x	x
O=C(Oc1c(Cl)cc(Cl)c2cccnc12)c1cccc([N+](=O)[O-])c1	8%	8.9µM*	-3%	-35%
CCOc1cccc(C=Nc2cc(C)cc(C)c2O)c1O	-11%	3%	22µM*	-70%
O=C1C(Cl)=C(N2CCCCC2)C(=O)C(Cl)=C1c1cnc(N2CCCCC2)s1	u	-25%	20µM*	0%
C=CCN1c2ccccc2[C@]23C[C@@H](C(=O)OC)N(S(=O)(=O)c4ccc(Br)cc4)C2=NC(C(=O)OC)=C(C(=O)OC)[C@H]13	x	x	-4%[11.5 µM]	x
Cc1cc(C(=O)Nc2ccccn2)cs1	-16%	-18%	14µM*	-3%
Nc1nonc1C(=O)N/N=C/c1ccncc1	2%	-11%	-23%	x
C/C(=N\Nc1nc2ccccc2s1)c1cccs1	-8%	35µM*	-6%	u
CC(=O)SCC(CC(=O)c1ccc(C)cc1)C(=O)O (stereo not drawn)	16%	x	x	x
Cc1ccc(-c2nsc3c(N4CCN(C(=O)c5ccco5)CC4)ncnc23)cc1	x	x	-3%	3.5µM*
S=c1[nH]c(-c2ccccc2)cn1/N=C/c1ccncc1	u	3%	4.5µM*	0%
C(C#CCCCCCCCCC[n+]1ccccc1)#CCCCCCCCCC[n+]1ccccc1	-4%	7.9µM*	-2%	-127%
c1ccc(-c2n[nH]c(-c3ccccn3)n2)nc1	-30%	-6%	16µM*	-22%
COC(=O)c1nnn(CC(=O)Nc2cc(F)ccc2F)c1C(=O)OC	6%	x	x	x
O=C(Nc1ccc(NC(=O)c2ccc3c(c2)OCCO3)cc1)c1ccccc1	4%	10%	-7%	2%
CC(OC(=O)c1ccc2ccccc2c1)C(=O)N(C)Cc1ccccc1 (stereo not drawn)	7%	-5%	x	x
COc1ccccc1NC(=O)C1=C(C)Nc2nc(SCc3cccc(F)c3)nn2C1c1ccc(C(=O)O)cc1 (stereo not drawn)	1%	x	x	x
O=c1oc2ccccc2c2c1C1O[C@](c3ccsc3)(Cc3c1ccc1ccccc31)O2	x	x	-9%[11.5 µM]	12%
COc1ccc(-n2nnnc2SCC(=O)NCCc2ccccc2)cc1	0%	x	x	x
SMILES	TbPYK inhibitor	RE007 growth inh	LmPK inhibitor	NS1 function inh
COc1ccc(-c2nc3ccc(NS(=O)(=O)c4ccc(Cl)cc4)cc3o2)cc1	6%	x	x	x
CCCCCCC(O)C/C=C/CCCCCCCC(=O)O (stereo not drawn)	-2%	x	x	x
Cc1ccc(-n2c(-c3cnccn3)n[nH]c2=S)c(Br)c1	u	0%	32µM*	1%
Cc1ccc(-c2nc3ncccc3o2)cc1NC(=O)c1ccc(-c2ccc(Cl)cc2)o1	1%	x	x	x
Cc1ccc(NC(=O)Nc2ccccc2C(N)=O)cc1	-17%	x	16µM*	-3%
C=C(C)CSc1nc2sc3c(c2c(=O)n1Cc1ccccc1)CC(C)(CC)OC3 (stereo not drawn)	-4%	x	x	x
COc1ccccc1NS(=O)(=O)c1cc(NC(=O)/C=C/c2cccs2)ccc1N1CCOCC1	-8%	x	-1%	14µM*
Clc1ccc(-c2nc(-c3cnccn3)no2)cc1	-12%	u	7.9µM*	-2%
NC1=C(Cl)C(=O)c2ccccc2C1=O	-31%	25µM*	x	x
CC1=CN2C(=N)/C(=C/c3ccco3)C(=O)N=C2S1	3%	0%	-19%	4%
C=CCn1c(-c2cccc(S(=O)(=O)N3CCOCC3)c2)n[nH]c1=S	u	-11%	x	x
Cc1cc(C(=O)Nc2cccc3ccccc23)oc1C	7%	-12%	x	x
CC[C@H]1OC(=O)C[C@@H](O)[C@H](C)[C@@H](O[C@@H]2O[C@H](C)C[C@H](N(C)C)[C@@H]2O)[C@@H](CC=O)C[C@@H](C)C(=O)/C=C\[C@]2(C)O[C@H]2[C@@H]1C	-7%	x	x	x
CCOc1ccc(NC(=O)Cn2cnc3sc(C)c(S(=O)(=O)N4CCN(c5ccccc5OC)CC4)c3c2=O)cc1	-8%	x	x	x
CCNC(=S)NNC(=O)c1cc(-c2ccc(OC)cc2)nc2ccccc12	-26%	18µM*	u	8%
Cc1ccc(-n2c(-c3cccnc3)n[nH]c2=S)c(C)c1	x	5%[3.69 µM]	13µM*	-6%
COC(=O)c1ccc2nc(-c3ccco3)c(Cc3ccc(OC)cc3C)n2c1	14µM*	-3%	x	x
COc1cccc(/C=N/Nc2ncccc2[N+](=O)[O-])c1OC	u	u	14µM*	0%
COc1ccccc1-n1c(-c2cccnc2)n[nH]c1=S	u	12%	14µM*	6%
CC1CC(C)CC(C)C(O)C(C#N)=CC=CCC(C2CCCC2C(=O)O)OC(=O)CC(O)C(C)C1 (stereo not drawn)	-2%	6.3µM*	x	x
COc1ccc2c(=O)c(C)c(-c3ccccc3)oc2c1CN(C)C	10%	x	x	x
O=[N+]([O-])c1ccc(CS(=O)c2ccccc2)cc1 (stereo not drawn)	-3%	12%	x	x
CCCCCCCCCCCCCCCC[N+](C)(C)CCl	-10%	22µM*	x	x
COc1cccc(C(C[N+](=O)[O-])c2c(C)[nH]n(-c3ccccc3)c2=O)c1 (stereo not drawn)	-7%	u	10%	-110%
Cc1ccc(-n2c(-c3ccc(Cl)cc3)n[nH]c2=S)c(C)c1	5µM*	16%	20µM*	u
SMILES	TbPYK inhibitor	RE007 growth inh	LmPK inhibitor	NS1 function inh
Cc1ccc(N2C(=O)C3C4C=CC(CNC(=S)N5CCN(c6cccc(C)c6)C(C)C5)(O4)C3C2=O)cc1 (stereo not drawn)	-15%	2µM*	-2%	x
COc1ccc(S(=O)(=O)Nc2ccc3c(c2)N(C(C)=O)CCC3)cc1F	1%	x	x	x
Cc1ccc(-c2ccc(=O)n(CC(=O)NCCc3ccccc3)n2)cc1	3%	x	x	x
COc1ccccc1-c1cc(C(=O)N2CCc3ccccc3C2)no1	x	x	x	-84%
C[C@@]12C[C@H](O)C3[C@H](CCC4=CC(=O)CC[C@]43C)[C@H]1CC[C@@H]2c1csc(-c2ccccc2)n1 (stereo partly drawn)	x	x	x	-5%
CC(C)CCn1c(=O)c2sccc2n2c(CCCC(=O)NCCc3ccccc3)nnc12	2%	x	x	x
O=C1CCCCCN1Sc1ccccc1	-14%	13µM*	0%	-47%
c1ccc(-c2noc(-c3ccc4ccccc4c3)n2)nc1	-18%	u	6.3µM*	-2%
CCOC(=O)C1CCN(c2ccc(-c3cccs3)nn2)CC1	u	u	14µM*	-9%
CN(CCc1ccccn1)C(=O)Nc1ccc(Cl)cc1	-9%	-11%	-3%	-33%
FC(F)(F)c1ccccc1-n1c(-c2cnccn2)n[nH]c1=S	u	8%	u	-6%
O=C(CNC(=O)c1ccccc1Cl)OCc1cc(=O)n2nc(C3CC3)sc2n1	-2%	x	x	x
Oc1cc[c]([Hg][Cl])cc1	1.4µM*	x	x	x
COc1ccc(OC)c(C2CC(=O)N3CN(c4ccccc4F)CSC3=C2C#N)c1 (stereo not drawn)	u	-11%	-9%	-29%

High-throughput results deposited in PubChem by National Center for Advancing Translational Sciences (NCATS).
